Screens (PubChem BioAssay)
Sampled rows, rich in hits. Any-hit rate of the full collection: about 4.6%.
D1 agonist – activates the human D1 dopamine receptor. activation, % at 2 µM. actives 1% (n = 360,000). AID 504660. P21728. HEK293 T-REx D1 cells, calcium flux, agonist mode; further: 0% is about no effect
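Tetracycline-induced HEK293 TREx D1 cells, force-coupled to calcium signalling, were dye-loaded with a no-wash calcium kit. Compound was pin-added after a 10 s baseline. Fluorescence was read kinetically at 1 cycle/s for 180 s, with calcium rises flagged as agonism.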
TRHR ag – TRH receptor (human) agonism. AID 493084. actives 0.18% (n = 360,000). P34981. TRHR cells, calcium flux fluo-8, FDSS agonist mode. activation, % at 2 µM; further: 0% is about no effect
Target sequence (P34981 whole entry, looked up): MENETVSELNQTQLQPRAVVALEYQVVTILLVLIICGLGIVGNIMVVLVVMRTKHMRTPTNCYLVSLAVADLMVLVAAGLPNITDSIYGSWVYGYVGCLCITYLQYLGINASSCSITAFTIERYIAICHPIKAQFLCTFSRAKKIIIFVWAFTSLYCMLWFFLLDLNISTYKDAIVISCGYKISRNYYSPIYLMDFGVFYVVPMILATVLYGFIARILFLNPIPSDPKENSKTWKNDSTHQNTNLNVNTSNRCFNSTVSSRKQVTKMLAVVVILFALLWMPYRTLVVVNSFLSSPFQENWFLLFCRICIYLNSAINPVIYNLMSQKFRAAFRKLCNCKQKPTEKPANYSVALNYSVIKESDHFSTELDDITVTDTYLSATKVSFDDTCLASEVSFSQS
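Fluo-8-loaded TRHR cells; 10 s baseline, compound added, kinetic Ca2+ fluorescence read 1/s, agonist mode.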
TRHR enhancer – allosteric enhancers of human TRH receptor; TRHR cells, fluo-8 calcium fluorescence, EC20 TRH enhancement; AID 493056; actives 0.66% (n = 360,000); enhancement, % at 2 µM; in the data active means enhancement above about 30%; further: 0% is about no effect
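Enhancer read-out: after compound pinning and an initial kinetic agonist-mode read, an EC20 of TRH (10 nM final) was injected and fluo-8 calcium signal (Ex 480/Em 530) followed at 1 s/cycle for 100 cycles in TRHR-expressing cells.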
D1 PAM – potentiators of human D1 dopamine receptor; actives 0.036% (n = 360,000); P21728; HEK293 TREx D1 cells, calcium flux, dopamine EC20 potentiation; potentiation, % at 10 µM; in the data active means potentiation above about 30%; further: 0% is about no effect
D1 antagonist – antagonists of human D1 dopamine receptor | P21728 | HEK293 TREx D1 cells, calcium flux, dopamine EC80; stronger effect = lower value | actives 3.2% (n = 360,000) | activity change, negative = inhibition, % at 10 µM | AID 504652; in the data active means activity change below about -30%; further: on the % scale 0 is the no-effect control and ±100 the full control effect
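After overnight tetracycline induction at 30 C, force-coupled D1 HEK293 cells took up a no-wash calcium dye at room temperature. Compounds were added and monitored 180 s, and the response to EC80 dopamine was then recorded.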
Numbers without * were called inactive; . = no result given; ! = repeats disagree. Unless noted, no stated cut-off is given here; in the data, active means activation above about 30%; inactive means the rest.

SMILES	D1 agonist	TRHR ag	TRHR enhancer	D1 PAM	D1 antagonist
CCc1ccc(C2C(C#N)=C(N)SC(N)=C2C#N)cc1	30*	0	1	-3	-10
CCNc1nc(NCC)nc(Nn2cnnc2)n1	2	0	6	-8	-38*
COc1ccccc1NC(=O)C1CCCN(S(=O)(=O)c2ccccc2)C1 (stereo not given)	4	0	2	4	-31*
COc1cc(OC)c2c(OC)cccc2n1	0	0	-10	-4	-82*
CSc1ccccc1C(=O)NC1CCSc2ccccc21 (stereo not given)	-1	-2	-12	-4	-41*
O=[N+]([O-])c1cccc(-c2csc(N/N=C/c3cccc(O)c3)n2)c1	2	1	-1	-12	-43*
COc1ccc(OCCOCCOc2ccc(C)cc2[N+](=O)[O-])cc1	8	0	-1	2	-7
COc1ccc(OC)c(S(=O)(=O)N2CCC3(CC2)OCCN3S(=O)(=O)c2ccccc2)c1	7	0	6	-3	1
CCC(=O)N1CCc2cc(S(=O)(=O)NC(C(=O)NCc3ccccc3)C(C)C)ccc21 (stereo not given)	1	0	-7	-3	1
O=C(CCn1nnc2ccccc21)Nc1nnc(-c2ccccc2F)s1	5	0	-4	-4	-12
CCSc1nnc(NC(=O)C2C3C=CC(C3)C2C(=O)O)s1 (stereo not given)	3	1	6	-10	-46*
Cn1ccc(C(=O)Oc2ccc(C(=O)Nc3ccc(F)cc3F)cc2)n1	12	1	-4	-3	-44*
Nc1c(S(=O)(=O)c2cccc(Cl)c2)c2nc3ccccc3nc2n1/N=C/c1ccc(O)c(O)c1	1	1	1	-5	-34*
CCOC1(C)OCC(=O)[C@]2(CCC3C4CCC5=CC(=O)C=CC5(C)C4C(=O)CC32C)O1 (stereo not given in full)	2	0	-7	-8	-7
C/C(=N\NC(=O)c1ccncc1)c1cc2ccccc2oc1=O	4	0	-1	2	-34*
CCOC(=O)C1CCN(C(=O)c2ccc(CNS(=O)(=O)c3ccc(C)cc3)cc2)CC1	0	-1	4	-4	-37*
COc1cccc(CNC(=O)CCCNS(=O)(=O)c2cccs2)c1	3	3	-15	-12	-92*
Cc1cc(O)ccc1N/C=C1\CCCC1=O	7	0	3	1	16
CC(C)(C)C(=O)N1CCN(c2ccc(NC(=O)c3ccc([N+](=O)[O-])o3)cc2)CC1	48*	-1	5	-8	-8
FC(F)(F)c1ccccc1/C=N/n1c(COc2ccccc2)n[nH]c1=S	38*	0	3	-6	-36*
CCOCCCN1C(=O)CN(C2CCCCCC2)C(=O)C1c1ccc(OC(C)C)c(OC)c1 (stereo not given)	-4	-1	-1	-2	-38*
O=C(Cn1ncc2c3ccccc3n(Cc3ccc(Cl)cc3)c2c1=O)NCCC1=CCCCC1	5	1	-3	-1	6
CC(=O)c1ccc(N2CCN(C(=S)Nc3cccc(F)c3)CC2)cc1	12	0	0	-3	-40*
Cc1c(NS(=O)(=O)c2ccc3c(c2)n(C)c(=O)n3C)c(=O)n(-c2ccccc2)n1C	0	0	5	0	4
CCC(=O)N/C=C/n1cnc2cc(C(F)(F)F)ccc21	6	1	-9	-5	-23
SMILES	D1 agonist	TRHR ag	TRHR enhancer	D1 PAM	D1 antagonist
CC(NCC(O)COc1ccc2ccccc2c1)c1ccccc1 (stereo not given)	42*	2	15	1	2
CCN1C(=S)SC(=O)C1=C1C=C(C)N(CCOC)C(C)=C1	45*	14	-4	5	10
CC(=O)c1ccc(OCCCC(=O)NC2CCCc3ccccc32)cc1 (stereo not given)	0	-1	-3	-1	-32*
O=C(c1ccccc1)c1ccc(O)cc1O	60*	20	-4	-2	-8
CCN(CC(=O)NCc1ccc(Cl)cc1)C(=O)/C=C/c1ccccc1	0	0	-6	2	-31*
CN(C)CCNC(=O)Cc1ncc(C(F)(F)F)cc1Cl	2	0	0	-1	4
Cc1ccc(NC(=O)C(C)N2C(=O)c3ccccc3C2=O)cc1S(=O)(=O)N1CCOCC1 (stereo not given)	4	0	-8	-5	-42*
C=CCc1cccc(Cl)c1OCCCNC1CCCC1	14	1	1	2	31
CCN(CC)C(=S)Nc1ccc(OC(F)F)cc1	2	0	7	-4	-5
Clc1cccc2c1Sc1ccccc1CC2N1CCNCC1 (stereo not given)	57*	5	4	-5	-78*
Cc1cccc(/N=C/c2c(O)[nH]c3ccccc23)n1	33*	0	-6	-8	-14
CC(C)Oc1ccc(C(=O)Nc2ccc3c(c2)n(C)c(=O)n3C)cc1	3	-1	2	0	25
O=C(O)/C=C/c1ccc(S(=O)(=O)NCc2ccco2)cc1	5	1	-4	-2	0
COc1cc(OC)cc(C(=O)OCc2cc3ccccc3[nH]c2=O)c1	0	0	22	-12	-40*
COc1ccc(C(=O)NC2(C(F)(F)F)C(=O)NC(C)=C2C#N)cc1OC (stereo not given)	4	0	-4	2	3
COc1ccc2c(c1)C(C)=CC(C)(C)N2S(=O)(=O)c1ccc(NC(C)=O)cc1	11	3	4	-1	1
O=C(CCC(=O)Nc1ccccc1Cl)NNC(=S)Nc1ccccc1C(F)(F)F	2	0	6	5	11
Cc1ccccc1-c1nn(-c2ccc(F)cc2F)cc1CNCCCO	3	0	-3	3	4
O=C(CNC(=O)c1ccc(Cl)cc1Cl)OCCOc1ccccc1	1	0	2	-3	-10
Cc1ccc(Sc2cnn(-c3ccccc3)c(=O)c2Cl)cc1	4	0	-8	1	-20
CC(C)(C)c1ccc(C(=O)NCCOc2ccccc2F)cc1	1	1	-12	-3	8
CC(C)c1ccc(CNC(=O)CCc2ccccc2)cc1	2	0	8	4	-7
O=C(CSc1nc2ccccc2o1)Nc1ccc(N2CCOCC2)cc1	5	0	1	-2	-44*
COc1ccc(OC)c2c1sc(=NC(=O)C(C)C)n2C	-1	-1	2	.	-28
Cc1cc(NC(=O)C2C3C(=O)N(Cc4ccc(Cl)cc4)C(C(=O)NC(C)(C)C)C34C=CC2(C)O4)no1 (stereo not given)	1	0	0	-1	-13
O=C(CN1CCN(C(=O)C2COc3ccccc3O2)CC1)Nc1ccccc1 (stereo not given)	3	1	-3	-8	-33*
